Experimental data: PubChem BioAssay (NCI)
This is part of a sample that, as a whole, favours compounds with a hit. Of some 79,000 tested, about 15% had one in any assay. The source made the active and inactive calls. No stated cut-off is given here; in the data, active means growth inhibition above about 70%; inactive means the rest.

Test: NCI Yeast Anticancer Drug Screen. Data for the rad50EPP+ strain (AID 151);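 further: 0% = growth of vehicle-treated control cultures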
Settings: S. cerevisiae rad50 mutant strain, stronger effect = higher value
Protocol: Growth inhibition of yeast strains with defined genetic alterations is measured as a screen for potential anti-cancer activity. Selected strains with alterations in DNA damage repair or cell cycle control were exposed to compounds and growth inhibition was measured relative to vehicle treated controls. The strain used in this assay is rad50EPP+

Measured: growth inhibition

CCO/C=C1\SC(=S)N(c2ccc(OCC)cc2)C1=O
inactive: at 1.2 µM -38% | at 3.7 µM -21% | at 11.0 µM -6% | at 33.0 µM 42%
active: at 100.0 µM 76%

COc1cc([C@@H]2c3cc4c(cc3[C@@H](NC(=O)NO)[C@H]3COC(=O)[C@H]23)OCO4)cc(OC)c1O
inactive: at 1.2 µM -2% | at 3.7 µM 0% | at 11.0 µM 2% | at 33.0 µM 2% | at 100.0 µM 9%

CCC(/C=C/c1ccccc1)=N\Nc1ccc(Cl)cc1
inactive: at 1.2 µM 4% | at 3.7 µM 9% | at 11.0 µM 19% | at 33.0 µM 17% | at 100.0 µM 19%

O=[N+]([O-])/C=C/c1cc2ccc3ccccc3c2[nH]1
active: at 1.2 µM 91% | at 3.7 µM 94% | at 11.0 µM 94% | at 33.0 µM 93% | at 100.0 µM 87%

O=C(C#Cc1ccccc1)/C=C/c1ccccc1
active: at 33.0 µM 93% | at 100.0 µM 94%
inactive: at 1.2 µM 1% | at 3.7 µM 20% | at 11.0 µM 53%

O=C(NOC(=O)c1ccc([N+](=O)[O-])cc1)c1ccc(Cl)cc1
inactive: at 1.2 µM -19% | at 3.7 µM 23% | at 11.0 µM 68%
active: at 33.0 µM 85% | at 100.0 µM 94%

CCOC(=S)SSSC(=S)OCC
active: at 11.0 µM 93% | at 33.0 µM 99% | at 100.0 µM 99%
inactive: at 1.2 µM 18% | at 3.7 µM 51%

CCCCCCC=C(C(=O)OCC)C(=O)OCC
inactive: at 1.2 µM -1% | at 3.7 µM 4% | at 11.0 µM 7% | at 33.0 µM 14% | at 100.0 µM 24%
